High-throughput results as filed in PubChem.
C diff growth = inhibitors of Clostridium difficile growth; Clostridium difficile clinical isolate growth, OD600, 24 h; stronger effect = lower value; growth activity, negative = inhibition, % at 16 µg/mL (by protocol); hit rate 0.25% among 86,000;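 active = mean growth activity at or below -80% and every replicate also at or below -80%; inconclusive = mean at or below -80% but some replicate above -80%; inactive = mean growth activity above -80%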
T cruzi growth-1 = inhibitors of T. cruzi proliferation. T. cruzi beta-gal in NIH3T3, GalScreen luminescence, 90 h. inhibition, % at 8.34 µM. hit rate 5.9% among 77,000. AID 624255;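 active = mean inhibition above about 93%, with at least 55% of replicates each passing it, limit read from the data, passing the limit was not always enough; inconclusive = only one of those two conditions holds; inactive = neither condition holds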
Pf Dd2 growth = blocks growth of Plasmodium falciparum Dd2 parasites; P. falciparum Dd2 growth, SYBR Green, 72 h; stronger effect = lower value; activity change, % at 10 µM; hit rate 2.3% among 94,000; in the data active = activity change below about -80%; inconclusive = no clear call, values can overlap the other calls
T cruzi growth-2 = blocks T. cruzi growth in NIH3T3 host cells; shares compounds with T cruzi growth-1; T. cruzi beta-gal in NIH3T3, GalScreen luminescence, 90 h; inhibition, % at 8.35 µM; hit rate 72% among 5,600; AID 651739;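 active = mean replicate inhibition above about 95% and at least 55% of replicates individually reaching it, limit read from the data; inconclusive = only one of the two criteria is met; inactive = neither criterion is met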
T cruzi growth-3 = blocks T. cruzi growth in NIH3T3 host cells | shares compounds with T cruzi growth-1 | T. cruzi beta-gal in NIH3T3, GalScreen luminescence, 90 h | inhibition, % at 2.09 µM | hit rate 21% among 5,600;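 active = mean inhibition above about 95%, with at least 55% of replicates also reaching it, limit read from the data; inconclusive = meets just one of the two conditions; inactive = meets neither condition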
NIH3T3 tox = cytotoxicity in mouse NIH/3T3 fibroblasts; shares compounds with T cruzi growth-1; NIH/3T3 viability, CellTiter-Glo ATP luminescence, 90 h; cytotoxicity (signal decrease), % at 8.35 µM; hit rate 14% among 5,600; AID 651742;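 active = mean signal decrease across replicates above about 35% based on untreated-well scatter, with enough replicates individually passing, limit read from the data; inconclusive = no rule stated though some were filed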
3T3 cytotox 2 = NIH/3T3 (mouse) viability loss. shares compounds with T cruzi growth-1. NIH/3T3 viability, CellTiter-Glo ATP luminescence, 90 h. inhibition, % at 24.9 µM. hit rate 56% among 5,600;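 active = mean loss of cell viability signal at or above a set limit, and enough replicates individually reaching it; inconclusive = meets only the mean limit or only the replicate share; inactive = meets neither condition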
Hits are given with their value; i = inactive; ? = inconclusive; nt = no result shown. An excerpt weighted towards active compounds, which were near 6.8% of everything screened.

SMILES | C diff growth | T cruzi growth-1 | Pf Dd2 growth | T cruzi growth-2 | T cruzi growth-3 | NIH3T3 tox | 3T3 cytotox 2
C[C@H](CO)N1C[C@H](C)[C@H](CN(C)C(=O)NC2CCCCC2)Oc2c(NS(=O)(=O)c3cn(C)cn3)cccc2C1=O | i | i | i | nt | nt | nt | nt
C[C@@H]1CN([C@H](C)CO)C(=O)c2cc(NS(=O)(=O)c3ccc(F)cc3)ccc2O[C@@H](C)CCCCO[C@H]1CN(C)C(=O)Nc1ccc(F)cc1 | i | i | i | nt | nt | nt | nt
Cc1ccc(S(=O)(=O)N(C)C[C@H]2OCCCC[C@@H](C)Oc3ccc(NS(=O)(=O)c4cccs4)cc3C(=O)N([C@@H](C)CO)C[C@@H]2C)cc1 | nt | ? | i | 106.9 | i | i | i
CCc1cnc(N2[C@H](C#N)[C@H](c3ccc(C#CCC4CCCC4)cc3)[C@@H]2CO)s1 | i | 98 | i | i | 114 | i | ?
C[C@@H]1CCCCO[C@@H](CN(C)S(=O)(=O)c2cn(C)cn2)[C@@H](C)CN([C@@H](C)CO)C(=O)c2cc(NS(C)(=O)=O)ccc2O1 | i | 102 | i | i | i | i | i
CCCC#Cc1cnc2c(c1)C(=O)N([C@H](C)CO)C[C@@H](C)[C@H](CN(C)Cc1ccccc1F)O2 | i | i | i | nt | nt | nt | nt
O=C(NCCc1ccccc1)[C@H]1[C@H](CO)[C@H]2Cn3c(cccc3=O)[C@H]2N1Cc1cccnc1 | i | i | i | nt | nt | nt | nt
O=C(C[C@H]1CC[C@@H]2[C@H](COC[C@H](O)CN2C(=O)c2cccnc2)O1)NC1Cc2ccccc2C1 | i | i | i | nt | nt | nt | nt
C[C@@H]1CN([C@@H](C)CO)C(=O)c2cccc(N(C)C)c2O[C@@H]1CN(C)Cc1ccc(-c2ccccc2)cc1 | i | i | i | nt | nt | nt | nt
C[C@@H]1CN([C@@H](C)CO)C(=O)Cc2cc(NC(=O)Cc3cn(C)c4ccccc34)ccc2O[C@H]1CN(C)Cc1ccncc1 | i | i | i | nt | nt | nt | nt
C[C@@H]1CN([C@H](C)CO)C(=O)c2cc(NS(=O)(=O)c3ccc(Cl)cc3)ccc2O[C@@H](C)CCCCO[C@H]1CN(C)C(=O)C1CCCCC1 | i | ? | i | 96 | i | i | 100
C[C@@H]1CN([C@H](C)CO)S(=O)(=O)c2ccc(C3=CCCC3)cc2O[C@@H]1CN(C)C(=O)c1ccc(F)cc1 | i | nt | i | nt | nt | nt | nt
O=C(NCC[C@@H]1CC[C@H](NC(=O)C2CCCCC2)[C@H](CO)O1)c1ccc(F)cc1 | nt | i | i | nt | nt | nt | nt
O=C(C[C@H]1C=C[C@H](NC(=O)Nc2cc(F)ccc2F)[C@H](CO)O1)NCCCN1CCOCC1 | nt | i | i | nt | nt | nt | nt
Cc1noc(C)c1S(=O)(=O)Nc1ccc2c(c1)C(=O)N([C@H](C)CO)C[C@@H](C)[C@@H](CN(C)Cc1ccc(C(F)(F)F)cc1)OCCCC[C@@H](C)O2 | nt | i | i | nt | nt | nt | nt
COc1cccc(S(=O)(=O)N2CCCCN3[C@H](C2)[C@H](c2ccc(C4=CCCCC4)cc2)[C@@H]3CO)c1 | i | i | i | nt | nt | nt | nt
COc1cccc(-c2ccc3c(c2)[C@@H]2[C@@H](CCN2C(=O)C2CC2)[C@@H](CO)N3)c1 | i | nt | i | nt | nt | nt | nt
C[C@@H]1CN([C@@H](C)CO)C(=O)Cc2cc(NC(=O)C3CC3)ccc2O[C@H]1CN(C)Cc1ccc(C(F)(F)F)cc1 | i | i | i | nt | nt | nt | nt
C[C@@H]1CN([C@H](C)CO)C(=O)c2ccccc2-c2ccccc2CO[C@@H]1CN(C)S(=O)(=O)c1ccccc1F | i | i | i | nt | nt | nt | nt
CCC(=O)N1CC[C@@H]2[C@@H](CO)Nc3ccc(C#Cc4ccccc4)cc3[C@@H]21 | i | i | i | nt | nt | nt | nt
O=C(c1ccc(F)cc1)N1CCCCN2[C@H](CO)[C@@H](c3ccc(-c4ccc(F)cc4)cc3)[C@@H]2C1 | i | 100.5 | i | 99.1 | 102.7 | i | 104.0
CCCNC(=O)N1CC2(C1)[C@H](c1ccccc1)[C@@H](CO)N2C(=O)C1CCC1 | i | nt | i | nt | nt | nt | nt
CS(=O)(=O)N1CCCCN2[C@@H](CO)[C@H](c3ccc(C4=CCCC4)cc3)[C@@H]2C1 | i | ? | i | i | i | i | i
CO[C@@H]1CN(C)C(=O)c2cc(NC(=O)Nc3cccc(F)c3)ccc2OC[C@H](C)N(C(=O)Nc2c(C)noc2C)C[C@H]1C | nt | i | i | nt | nt | nt | nt
CC(C)CC#Cc1cnc2c(c1)C(=O)N([C@H](C)CO)C[C@H](C)[C@@H](CN(C)Cc1cccc(F)c1)O2 | i | 112 | i | 106 | i | i | 107
SMILES | C diff growth | T cruzi growth-1 | Pf Dd2 growth | T cruzi growth-2 | T cruzi growth-3 | NIH3T3 tox | 3T3 cytotox 2
C[C@@H]1CN([C@H](C)CO)C(=O)c2cc(NC(=O)c3ccccc3)ccc2O[C@@H](C)CCCCO[C@@H]1CN(C)Cc1ccccc1 | i | ? | i | 108 | i | i | 35
COc1ccc(S(=O)(=O)N(C)C[C@@H]2Oc3cc(C4=CCCC4)ccc3S(=O)(=O)N([C@H](C)CO)C[C@@H]2C)cc1 | i | 120 | i | 101 | i | i | 49
C[C@H]1CN([C@@H](C)CO)C(=O)c2cccc(NC(=O)c3ccncc3)c2O[C@H]1CN(C)C(=O)Nc1cccc2ccccc12 | i | 96.1 | i | ? | i | i | i
CO[C@H]1CN(C)C(=O)c2ccc(NC(=O)Nc3cc(F)ccc3F)cc2OC[C@@H](C)NC[C@@H]1C | nt | i | i | nt | nt | nt | nt
C[C@@H]1CN([C@H](C)CO)C(=O)c2cc(NC(=O)CCCCCC(=O)Nc3ccccc3N)ccc2O[C@H]1CN(C)Cc1ccc(-c2ccccc2)cc1 | i | nt | i | nt | nt | nt | nt
O=C(C1CCCC1)N1CCCCN2[C@H](C1)[C@H](c1ccc(C#CC3CC3)cc1)[C@@H]2CO | i | 114 | i | 99 | i | i | i
C[C@@H]1CN([C@H](C)CO)C(=O)c2cc(NC(=O)Cc3ccccc3)ccc2O[C@@H](C)CCCCO[C@@H]1CN(C)S(=O)(=O)c1ccc(Cl)cc1 | i | 108 | -84 | 109 | i | i | i
CCCN(C)C[C@H]1OCCCC[C@H](C)Oc2ccc(NC(=O)C3CCCCC3)cc2C(=O)N([C@H](C)CO)C[C@H]1C | i | 107.8 | i | 98.6 | i | i | i
CC(C)C#Cc1ccc([C@H]2[C@@H](CO)N3CCCCN(S(=O)(=O)Cc4ccccc4)C[C@@H]23)cc1 | i | 109 | i | 108 | i | i | i
O=C(c1cccc(F)c1)N1CC(=O)N2[C@H](CO)[C@@H](c3ccc(/C=C/c4ccccc4)cc3)[C@H]2C1 | i | nt | i | nt | nt | nt | nt
COc1ccc(CN(C)C[C@@H]2OCCCC[C@@H](C)Oc3ccc(NC(=O)Nc4ccc(F)cc4)cc3C(=O)N([C@@H](C)CO)C[C@H]2C)cc1 | i | i | i | nt | nt | nt | nt
O=C(C1CCCCC1)N1C[C@H]2[C@@H](c3ccccc31)[C@H](CO)N2Cc1ccccc1Cl | i | i | i | nt | nt | nt | nt
